Data reported in PubChem BioAssay (Tox21).
Results filed as inconclusive are left out. Activity calls are given as the source filed them. Unless noted, the call rests on the fitted dose curve; in most records, active means well fitted curve in the direction sought with a large enough effect in the repeat runs; inconclusive means weak or mixed curves; inactive means no such curve, though single readings can be large; an effect the other way counts as inactive or inconclusive.

Columns and labels:
[1] = target: Aryl hydrocarbon receptor (Homo sapiens) (UniProt P35869); assay: qHTS assay to identify small molecule that activate the aryl hydrocarbon receptor (AhR) signaling pathway (AID 743085);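 further: HG2L7.5c1 human HepG2 liver cells with stably integrated DRE-driven firefly reporter; series mostly up to about 70 µM; nearly all actives have a fitted effect of over 15% in size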
Sequence of Aryl hydrocarbon receptor (Homo sapiens) (P35869 whole entry, looked up): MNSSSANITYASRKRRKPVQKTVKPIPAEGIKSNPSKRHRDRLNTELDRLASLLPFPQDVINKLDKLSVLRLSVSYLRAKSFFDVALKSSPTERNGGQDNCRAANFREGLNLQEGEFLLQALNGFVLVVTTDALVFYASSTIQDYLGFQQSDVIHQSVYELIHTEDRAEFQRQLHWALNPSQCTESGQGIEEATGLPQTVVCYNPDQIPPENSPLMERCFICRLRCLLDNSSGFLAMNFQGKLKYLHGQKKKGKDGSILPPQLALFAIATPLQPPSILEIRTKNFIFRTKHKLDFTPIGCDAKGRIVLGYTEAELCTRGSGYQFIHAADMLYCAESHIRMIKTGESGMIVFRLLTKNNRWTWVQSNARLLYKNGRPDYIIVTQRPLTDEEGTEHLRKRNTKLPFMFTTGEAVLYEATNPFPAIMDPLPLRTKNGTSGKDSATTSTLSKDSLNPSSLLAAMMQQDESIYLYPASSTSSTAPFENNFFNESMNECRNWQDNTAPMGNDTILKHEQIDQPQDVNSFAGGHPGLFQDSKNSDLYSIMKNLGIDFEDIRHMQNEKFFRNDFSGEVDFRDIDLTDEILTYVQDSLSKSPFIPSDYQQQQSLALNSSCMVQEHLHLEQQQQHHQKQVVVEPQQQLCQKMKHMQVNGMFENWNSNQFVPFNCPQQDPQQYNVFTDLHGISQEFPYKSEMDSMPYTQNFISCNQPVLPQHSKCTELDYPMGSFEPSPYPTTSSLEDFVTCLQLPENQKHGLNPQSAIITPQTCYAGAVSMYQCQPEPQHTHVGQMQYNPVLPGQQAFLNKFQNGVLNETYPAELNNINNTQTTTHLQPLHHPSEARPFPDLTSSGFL
Outline: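 Compounds were tested in HepG2 hepatocellular carcinoma cells harbouring a stably integrated luciferase gene under control of 20 DREs. Increased reporter signal after 24 h treatment at 37C was taken as AhR activation.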

[2] = qHTS assay to identify small molecule that activate the aryl hydrocarbon receptor (AhR) signaling pathway - cell viability counter screen (AID 743086);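 further: HepG2 liver cells carrying the AhR DRE luciferase reporter; series mostly up to about 70 µM; nearly all actives have a fitted effect of over 45% in size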
Outline: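 HepG2-AhR-luc (HG2L7.5c1) cells, 4000/well, treated 24 h at 37 C with compound; viability measured as CellTiter-Fluor fluorescence after 30 min in the same wells as the luciferase read.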

[3] = target: Peroxisome proliferator-activated receptor gamma (Homo sapiens) (UniProt P37231); assay: qHTS assay to identify small molecule agonists of the peroxisome proliferator-activated receptor gamma (PPARg) signaling pathway (AID 743094; active means well fitted activation curve with a large enough effect in the signal ratio in the repeat runs, not every such curve was filed as active; the % refers to the signal ratio)
Sequence of Peroxisome proliferator-activated receptor gamma (Homo sapiens) (P37231 whole entry, looked up): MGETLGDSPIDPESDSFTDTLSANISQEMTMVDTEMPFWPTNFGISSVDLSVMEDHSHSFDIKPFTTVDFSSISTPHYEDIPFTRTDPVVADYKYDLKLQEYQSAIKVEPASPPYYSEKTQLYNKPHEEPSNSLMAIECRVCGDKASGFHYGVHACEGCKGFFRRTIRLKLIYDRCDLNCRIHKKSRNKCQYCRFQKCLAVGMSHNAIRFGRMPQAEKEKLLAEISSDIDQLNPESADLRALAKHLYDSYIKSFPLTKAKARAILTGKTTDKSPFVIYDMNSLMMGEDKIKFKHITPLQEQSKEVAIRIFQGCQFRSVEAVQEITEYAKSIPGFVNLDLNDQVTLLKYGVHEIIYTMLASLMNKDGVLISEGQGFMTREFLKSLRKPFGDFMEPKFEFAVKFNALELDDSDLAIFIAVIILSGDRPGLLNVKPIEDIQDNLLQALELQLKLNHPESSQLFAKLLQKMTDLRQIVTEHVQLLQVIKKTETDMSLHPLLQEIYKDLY
Outline: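 Fluorescence-based beta-lactamase readout in HEK293H PPARg UAS-bla cells after 17 h compound exposure (37C) and 1 h B/G FRET substrate incubation at room temperature.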

[4] = target: Peroxisome proliferator-activated receptor gamma (Homo sapiens) (UniProt P37231); assay: qHTS assay to identify small molecule antagonists of the peroxisome proliferator-activated receptor gamma (PPARg) signaling pathway (AID 743191; calls by dose curve; further: series mostly up to about 63 µM; nearly all actives have a fitted effect of over 30% in size)
Outline: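 GeneBLAzer PPARg UAS-bla HEK293H cells, 5 h post-plating, exposed to compounds 17 h at 37C. LiveBLAzer B/G FRET substrate added for 1 h at room temperature; beta-lactamase reporter read by fluorescence intensity.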

[5] = qHTS assay for small molecule agonists of the antioxidant response element (ARE) signaling pathway (AID 743202; active means well fitted activation curve with a large enough effect in the signal ratio in the repeat runs, not every such curve was filed as active; the % refers to the signal ratio; further: potency means the concentration at half of the fitted maximal effect)
Outline: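 HepG2 ARE-bla cells; 16 h treatment at 37 C; FRET-based beta-lactamase fluorescence read after 2 h substrate incubation at room temperature.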

[6] = qHTS assay for small molecule agonists of the antioxidant response element (ARE) signaling pathway - cell viability counter screen (AID 743203; calls by dose curve; further: nearly all actives have a fitted effect of over 55% in size)
Outline: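 Parallel cytotoxicity read-out for the ARE-bla screen: HepG2 reporter cells, 16 hrs with compounds, then CellTiter-Glo luminescence.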

[7] = qHTS assay for small molecule activators of the heat shock response signaling pathway - cell viability counter screen (AID 743209); further: nearly all actives have a fitted effect of over 50% in size
Outline: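 To flag cytotoxic compounds, HSE-bla HeLa cells plated at 1500 cells/well were dosed for 5 h at 37 C, followed by the reporter FRET read and then CellTiter-Glo, with luminescence recorded 30 min after reagent addition.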

[8] = qHTS assay for small molecule activators of the heat shock response signaling pathway (AID 743210; active means well fitted activation curve with a large enough effect in the signal ratio in the repeat runs, with a control signal flat, not every such curve was filed as active; the % refers to the signal ratio;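 further: HeLa cells with beta-lactamase reporter driven by heat shock elements; series mostly up to about 63 µM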)
Outline: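 Following overnight attachment, HSE-bla HeLa cells received test compounds for 5 h at 37 C; beta-lactamase activity was then detected via FRET substrate fluorescence.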

[9] = qHTS assay to identify small molecule agonists of the peroxisome proliferator-activated receptor delta (PPARd) signaling pathway - cell viability counter screen (AID 743211); further: nearly all actives have a fitted effect of over 55% in size
Outline: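 Counter screen for cytotoxicity run in parallel with the PPARd reporter screen. Beta-lactamase reporter HEK293H cells exposed to compounds 17 h; ATP-based CellTiter-Glo luminescence quantified viability.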

[10] = target: Peroxisome proliferator-activated receptor delta (Homo sapiens) (UniProt Q03181); assay: qHTS assay to identify small molecule agonists of the peroxisome proliferator-activated receptor delta (PPARd) signaling pathway (AID 743212; calls by dose curve)
Sequence of Peroxisome proliferator-activated receptor delta (Homo sapiens) (Q03181 whole entry, looked up): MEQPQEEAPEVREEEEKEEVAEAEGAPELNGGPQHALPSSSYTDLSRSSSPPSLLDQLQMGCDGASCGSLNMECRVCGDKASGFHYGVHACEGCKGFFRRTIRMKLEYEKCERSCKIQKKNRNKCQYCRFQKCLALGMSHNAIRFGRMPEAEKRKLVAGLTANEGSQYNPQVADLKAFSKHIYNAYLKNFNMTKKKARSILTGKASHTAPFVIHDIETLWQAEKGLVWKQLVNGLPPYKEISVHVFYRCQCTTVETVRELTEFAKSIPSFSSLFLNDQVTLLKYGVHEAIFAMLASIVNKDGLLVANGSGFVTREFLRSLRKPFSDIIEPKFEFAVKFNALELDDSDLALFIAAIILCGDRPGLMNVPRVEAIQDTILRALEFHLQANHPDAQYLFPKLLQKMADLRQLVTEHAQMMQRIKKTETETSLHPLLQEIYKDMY
Outline: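 Tox21 library screened in GeneBLAzer PPARd UAS-bla HEK293H cells. After compound treatment at 37 C, a FRET-based beta-lactamase substrate was applied for 2 h and fluorescence recorded.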

[11] = qHTS assay to identify small molecule antagonists of the peroxisome proliferator-activated receptor delta (PPARd) signaling pathway - cell viability counter screen (AID 743213); further: nearly all actives have a fitted effect of over 50% in size
Outline: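 Same-well viability: cells pre-incubated 5 h, dosed with compound plus 300 nM L165041, kept 17 h at 37 C, FRET substrate 2 h RT, then CellTiter-Glo 30 min RT and luminescence.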

[12] = target: Peroxisome proliferator-activated receptor delta (Homo sapiens) (UniProt Q03181); assay: qHTS assay to identify small molecule antagonists of the peroxisome proliferator-activated receptor delta (PPARd) signaling pathway (AID 743215; active means well fitted inhibition curve with a large enough effect in the signal ratio in the repeat runs, not every such curve was filed as active; the % refers to the signal ratio;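 further: cells stimulated with agonist L165041 at 300 nM final during compound exposure; series mostly up to about 62 µM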)
Outline: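 Screen format: qHTS, antagonist mode. HEK293H PPARd-bla cells received compound and 300 nM L165041 (final), 17 h, 37 C. Beta-lactamase detected via FRET substrate fluorescence, 2 h, room temperature.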

[13] = qHTS assay to identify small molecule agonists of the farnesoid-X-receptor (FXR) signaling pathway - cell viability counter screen (AID 743218); further: nearly all actives have a fitted effect of over 45% in size; further: potency means the concentration at half of the fitted maximal effect
Outline: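 Same-well cytotoxicity check on FXR-UAS-bla HEK 293T cells: 5 h attachment, 16 h compound at 37 C, CellTiter-Glo luminescence read at room temperature after 30 min.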

[14] = qHTS assay to identify small molecule antagonists of the farnesoid-X-receptor (FXR) signaling pathway - cell viability counter screen (AID 743221; active means well fitted cell-killing curve with a large enough effect in the repeat runs, not every such curve was filed as active; further: nearly all actives have a fitted effect of over 50% in size)
Outline: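 Multiplexed counter screen: viability of FXR-bla HEK 293T cells under agonist stimulation by chenodeoxycholic acid (50 uM, final) and test compound for 16 h at 37 C, measured by CellTiter-Glo luminescence in the reporter wells.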

[15] = qHTS assay to identify small molecule agonists of the vitamin D receptor (VDR) signaling pathway - cell viability counter screen (AID 743224); further: nearly all actives have a fitted effect of over 50% in size; further: potency means the concentration at half of the fitted maximal effect
Outline: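 Counter screen for cytotoxicity: VDR-bla cells at 2,000 cells/well, 16 h compound exposure, then CellTiter-Glo luminescence after the beta-lactamase measurement.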

[16] = qHTS assay to identify small molecule antagonists of the peroxisome proliferator-activated receptor gamma (PPARg) signaling pathway - cell viability counter screen (AID 743194); further: nearly all actives have a fitted effect of over 55% in size
Outline: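 Cytotoxicity counter screen in PPARg-bla HEK293H cells, same wells as reporter assay. Compounds plus 50 nM rosiglitazone (final) for 17 h at 37 C, then viability read by CellTiter-Glo luminescence.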

[17] = target: Bile acid receptor (Homo sapiens) (UniProt Q96RI1); assay: qHTS assay to identify small molecule agonists of the farnesoid-X-receptor (FXR) signaling pathway (AID 743220; active means well fitted activation curve with a large enough effect in the signal ratio in the repeat runs, not every such curve was filed as active; the % refers to the signal ratio)
Sequence of Bile acid receptor (Homo sapiens) (Q96RI1 whole entry, looked up): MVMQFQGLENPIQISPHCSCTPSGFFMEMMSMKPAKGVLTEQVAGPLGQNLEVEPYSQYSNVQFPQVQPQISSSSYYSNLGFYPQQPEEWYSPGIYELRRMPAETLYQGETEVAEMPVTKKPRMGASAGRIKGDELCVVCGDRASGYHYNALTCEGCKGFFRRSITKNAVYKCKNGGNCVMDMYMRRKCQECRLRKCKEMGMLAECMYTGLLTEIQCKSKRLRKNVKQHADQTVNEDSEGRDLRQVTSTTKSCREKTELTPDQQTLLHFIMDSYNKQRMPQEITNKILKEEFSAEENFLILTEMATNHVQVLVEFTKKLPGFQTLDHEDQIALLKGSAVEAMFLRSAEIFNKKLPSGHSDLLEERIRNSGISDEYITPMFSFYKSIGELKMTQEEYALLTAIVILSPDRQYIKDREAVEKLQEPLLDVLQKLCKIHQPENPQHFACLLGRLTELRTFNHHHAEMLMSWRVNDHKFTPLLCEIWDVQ
Outline: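 FXR-UAS-bla HEK 293T cells carrying a UAS-driven beta-lactamase reporter were plated for 5 h at 37C/5% CO2, then exposed to DMSO-dissolved Tox21 10K compounds for 16 h at 37C. A LiveBLAzer B/G FRET substrate was loaded for 2 h at room temperature before fluorescence reading.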

[18] = target: Vitamin D3 receptor (Homo sapiens) (UniProt P11473); assay: qHTS assay to identify small molecule agonists of the vitamin D receptor (VDR) signaling pathway (AID 743222; calls by dose curve)
Sequence of Vitamin D3 receptor (Homo sapiens) (P11473 whole entry, looked up): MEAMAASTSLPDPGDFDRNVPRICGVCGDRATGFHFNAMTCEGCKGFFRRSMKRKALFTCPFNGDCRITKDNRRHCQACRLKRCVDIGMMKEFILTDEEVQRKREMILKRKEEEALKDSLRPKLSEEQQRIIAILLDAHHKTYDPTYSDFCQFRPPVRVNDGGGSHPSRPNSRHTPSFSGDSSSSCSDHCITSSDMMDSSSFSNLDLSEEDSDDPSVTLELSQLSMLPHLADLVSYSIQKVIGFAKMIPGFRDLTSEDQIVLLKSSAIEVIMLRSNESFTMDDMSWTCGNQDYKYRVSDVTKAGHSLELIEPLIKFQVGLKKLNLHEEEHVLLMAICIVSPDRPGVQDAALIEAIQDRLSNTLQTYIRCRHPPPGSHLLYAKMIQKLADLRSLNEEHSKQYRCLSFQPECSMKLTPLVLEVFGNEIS
Outline: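 Using LiveBLAzer B/G FRET detection, agonism was scored in VDR-bla cells exposed overnight (16 h, 37C) to DMSO-dissolved compounds; substrate incubation was 2 h at room temperature.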

[19] = target: Vitamin D3 receptor (Homo sapiens) (UniProt P11473); assay: qHTS assay to identify small molecule antagonists of the vitamin D receptor (VDR) signaling pathway (AID 743223; active means well fitted inhibition curve with a large enough effect in the signal ratio in the repeat runs, not every such curve was filed as active; the % refers to the signal ratio)
Outline: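 Cells carrying a VDR-driven beta-lactamase reporter (VDR-bla) were co-treated with compound and 3 nM final 1alpha,25-dihydroxyvitamin D3 for 16 h at 37C; reporter activity was measured as FRET substrate fluorescence after 2 h at room temperature.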

[20] = target: Bile acid receptor (Homo sapiens) (UniProt Q96RI1); assay: qHTS assay to identify small molecule antagonists of the farnesoid-X-receptor (FXR) signaling pathway (AID 743217; active means well fitted inhibition curve with a large enough effect in the signal ratio in the repeat runs, not every such curve was filed as active; the % refers to the signal ratio; further: potency means the concentration at half of the fitted maximal effect)
Outline: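 Quantitative HTS, beta-lactamase reporter format: FXR-UAS-bla HEK 293T cells co-treated 16 h at 37 °C with compounds and 50 uM final chenodeoxycholic acid, then read by B/G FRET fluorescence.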

Measured: Potency

CC(CSC(=O)c1ccccc1)C(=O)N1C[C@@H](Sc2ccccc2)C[C@H]1C(=O)O (some centres not stated)
not listed: [16] | [17] | [18] | [19] | [20]
inactive: all other assays above

Cc1nn(C)c(Oc2ccccc2)c1/C=N/OCc1ccc(C(=O)OC(C)(C)C)cc1
inactive: [1] | [2] | [3] | [16] | [7] | [8] | [12] | [17] | [14]
active: [15] 0.0123 µM

CCOC(=O)c1cccnc1
not listed: [4] | [7] | [8] | [13] | [17] | [18] | [19] | [20]
inactive: all other assays above

CO[C@@H]1[C@H](OC(=O)/C=C/C=C/C=C/C=C/C(=O)O)CC[C@]2(CO2)[C@H]1[C@@]1(C)O[C@@H]1CC=C(C)C
active: [5] 24.3 µM | [13] 1.95 µM
not listed: [4] | [8] | [9] | [14] | [17] | [19] | [20]
inactive: all other assays above

CC[N+](C)(CC)CCOC(=O)C(O)(c1ccccc1)C1CCCCC1 (configuration not stated)
not listed: [4] | [10] | [11] | [12] | [17] | [18] | [20]
inactive: all other assays above

Cc1ncc(CO)c(C=O)c1O
not listed: [4] | [5] | [8] | [11] | [17] | [20]
inactive: all other assays above

NCc1ccccc1Sc1ccccc1CO
not listed: [4] | [5] | [10] | [12] | [13] | [17] | [20]
inactive: all other assays above

O=P(O)(OCc1ccccc1)OCc1ccccc1
not listed: [4] | [5] | [10] | [12] | [16] | [20]
inactive: all other assays above

O=C1CCCCCCCCCCCC(=O)OCCO1
not listed: [4] | [5] | [11] | [12] | [13] | [17] | [19] | [20]
inactive: all other assays above

CCCn1cnc2c1c(=O)n(CCCCC(C)=O)c(=O)n2C
not listed: [4] | [11] | [13]
inactive: all other assays above

C[C@@H]1C[C@H]2O[C@@]3(O[C@@H]2C(C)(C)O)[C@H](O)[C@@]2(C)[C@@H]4CC[C@H]5C(C)(C)[C@@H](O[C@@H]6OC[C@@H](O)[C@H](O)[C@H]6O)CC[C@@]56C[C@@]46CC[C@]2(C)[C@@H]13
not listed: [4] | [5] | [10] | [11] | [12] | [17] | [20]
inactive: all other assays above

CN(C)CCCN1c2ccccc2Sc2ccccc21
inactive: [1] | [2] | [3] | [7] | [10] | [20] | [17] | [18]
active: [13] 13.3 µM

Cn1c(=O)cc(Oc2ccc(F)cc2F)c2cnc(NCC(C)(C)O)nc21
active: [5] 30.6 µM | [20] 43.6 µM
inactive: [1] | [2] | [3] | [16] | [6] | [9] | [10] | [11] | [17] | [14]

Nc1cc(C(=O)O)c(O)c(S(=O)(=O)O)c1
not listed: [4] | [8] | [10] | [12] | [17] | [20]
inactive: all other assays above

O=C(O)c1ccco1
not listed: [4] | [10] | [12] | [13] | [16] | [17] | [20]
inactive: all other assays above

CCOC(=O)C(F)(F)F
not listed: [4] | [5] | [11] | [18]
inactive: all other assays above

C=C(C)C(=O)OCCO
not listed: [4] | [5] | [19]
inactive: all other assays above
